Rows were chosen to be rich in hits. Some 2.7% of all compounds tested hit in one or more screens of this group.
IDE cell activ: activators of human insulin-degrading enzyme in cells; activation, % at 5.96 µM; HEK cells, FAbeta-B cleavage, fluorescence polarization; 0% vehicle, 100% cell-free pure enzyme wells; AID 493087; actives 0.073% (n = 340,000);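 active means activation above the mean of all tested compounds plus 3 SD, set per screening campaign, cut at about 17% in these data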
IDE cell inh: inhibits human insulin-degrading enzyme in HEK cells; P14735; FAbetaB cleavage, fluorescence polarization; inhibition, % at 5.59 µM; actives 0.41% (n = 320,000); AID 434962;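 active means percent inhibition above the average of all tested compounds plus 3 SD, set per screening campaign, cut at about 16% in these data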;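 further: IDE supplied by intact live HEK cells; FP after avidin binding of uncleaved biotin substrate so inhibition keeps polarization high; 0% = DMSO wells and 100% = 60 µM reference IDE inhibitor Ii1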
TMEM16A inh: blocks the mouse calcium-activated chloride channel TMEM16A. normalized B-score (activity score, 25-100; higher = stronger inhibition) at 10 µM. actives 1.2% (n = 310,000). AID 588511. HEK293 TMEM16A/YFP iodide influx fluorescence, ionomycin;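 active means ratio plate-corrected score three or more library SD toward inhibition, starting fluorescence score within five deviations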;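 further: score derived from kinetic fluorescence span divided by baseline fluorescence per well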
CHT block: inhibits the human high affinity choline transporter; actives 0.86% (n = 310,000); AID 488975; CHT-expressing cells, membrane potential dye, choline response; hits give low values; B-score at 10 µM; Q9GZV3;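 active means B-score over 3 SD under the library average, and starting fluorescence ratio not unusually high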;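 further: choline stimulus applied at its EC90 after an EC20 pre-addition; B-score computed on integrated fluorescence ratio after choline addition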
Target sequence (Q9GZV3 whole entry, looked up): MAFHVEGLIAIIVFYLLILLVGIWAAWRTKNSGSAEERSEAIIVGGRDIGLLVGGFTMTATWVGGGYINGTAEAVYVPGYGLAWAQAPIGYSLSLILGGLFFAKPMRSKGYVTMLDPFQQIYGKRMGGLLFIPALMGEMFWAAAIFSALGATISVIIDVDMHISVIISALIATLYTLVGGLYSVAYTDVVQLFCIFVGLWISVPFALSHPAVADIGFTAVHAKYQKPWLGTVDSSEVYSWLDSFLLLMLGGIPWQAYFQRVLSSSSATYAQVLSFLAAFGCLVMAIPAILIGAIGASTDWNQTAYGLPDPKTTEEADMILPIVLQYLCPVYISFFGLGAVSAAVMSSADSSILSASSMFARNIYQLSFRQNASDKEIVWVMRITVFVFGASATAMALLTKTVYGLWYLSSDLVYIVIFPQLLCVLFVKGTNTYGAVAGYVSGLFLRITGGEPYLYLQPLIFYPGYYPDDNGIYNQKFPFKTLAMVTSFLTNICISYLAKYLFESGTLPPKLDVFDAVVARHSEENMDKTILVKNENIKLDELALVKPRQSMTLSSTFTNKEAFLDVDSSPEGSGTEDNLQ
TMEM16A act: activates or potentiates the mouse TMEM16A chloride channel | AID 623877 | B-score at 10 µM | HEK293 TMEM16A/YFP-H148Q/I152L, iodide quench fluorescence; hits give low values | Q8BHY3 | actives 0.3% (n = 340,000);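 active means fluorescence-ratio B-score plate-corrected deviation score at least 3 library SD below zero, with starting fluorescence score within 5 deviations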;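 further: channel opened by trigger with iodide after compound preincubation; score built on the fluorescence ratio of max minus min over baseline; more negative score means more quench and so TMEM16A activation or potentiation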
CHT allo act: allosteric activators of human choline transporter CHT. B-score at 10 µM. Q9GZV3. CHT-expressing cells, membrane potential dye, choline EC20; hits give high values; LV-AA mutant CHT in HEK293 cells. actives 0.49% (n = 310,000);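 active means initial fluorescence not abnormally high and integrated response B-score, plate-corrected, over 3 SD above library mean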
Starred values were filed as active, the others as inactive; i = inactive; · = no result shown.

SMILES	IDE cell activ	IDE cell inh	TMEM16A inh	CHT block	TMEM16A act	CHT allo act
Cc1ccc(Cl)cc1N1CCN(Cc2cc(=O)n3ccsc3n2)CC1	3	1	i	i	i	i
C[C@@H]1NC(=O)N[C@@H]1CCCCCC(=O)O	51*	-17	i	i	i	i
COC(=O)c1ccc(CNC(=O)CCNC(=O)c2ccco2)cc1	-1	2	·	·	i	·
CCN(c1ccccc1)S(=O)(=O)c1cc(C(=O)Nc2ccc(Br)cc2)ccc1F	2	4	25*	i	i	i
COc1ccc(C(CNC(=O)C(CCSC)NC(=O)c2ccccc2Cl)N2CCCCC2)cc1 (configuration not stated)	0	5	·	·	i	·
CC(C)NC(=O)Nc1ccc2c(c1)C(=O)N([C@H](C)CO)C[C@H](C)[C@@H](CN(C)S(=O)(=O)c1cn(C)cn1)O2	-3	1	·	·	·	·
CCN1C(=NCCCOC(C)C)N[C@@H](CCc2ccccc2)[C@H](C(=O)NCCCOC(C)C)[C@H]1C	10	5	·	·	i	·
COc1cccc(CN(C)C(=O)c2cc(-c3ccc(F)cc3)nc3ccccc23)c1	2	7	100*	i	i	i
COc1ccccc1N1CCN(C(=O)CCC(=O)Nc2nnc(C(C)C)s2)CC1	2	1	i	i	i	i
CN(C)c1nccc(Nc2ccccc2)c1C#N	-3	3	i	i	i	i
Cc1nnc(SCC(=O)N2CCN(S(=O)(=O)c3ccc(Cl)cc3)CC2)n(N)c1=O	-4	-1	i	i	-17*	i
Cc1ccc(COCC(CC(C)C)N2CCN(C(=O)c3cccc(C(F)(F)F)c3)CCC2=O)cc1 (configuration not stated)	2	0	i	i	-17*	i
COc1ccc(-c2cn3c(C)c(C(=O)Nc4cccc(C)n4)sc3n2)cc1	-1	1	i	i	i	i
O=[N+]([O-])c1ccc(NC(=S)NCc2ccc(F)cc2)cc1	2	-1	25*	i	-5*	i
NNc1ccc2c(C(F)(F)F)cc(C(F)(F)F)nc2n1	1	4	i	i	i	i
O=C(CNC(=O)c1ccc(S(=O)(=O)N2CCCC2)cc1)N/N=C/c1c(Cl)cccc1Cl	-5	18*	i	i	i	i
O=S(=O)(Cc1ccccc1)Nc1ccc(F)cc1	1	·	i	i	i	i
O=C1NC(=Nc2ccccc2Cl)S/C1=C\c1cccc([N+](=O)[O-])c1	-1	-3	25*	i	i	i
CCCC(=O)N1CCN(c2nc(CC(C)C)c3c(c2C#N)CCC3)CC1	3	1	i	i	i	7*
CCCCC(CC)C(=O)Nc1ncc([N+](=O)[O-])s1 (configuration not stated)	1	4	100*	i	i	i
C=C(C)COc1ccc(-c2[nH]ncc2Oc2ccc(OC)cc2)c(O)c1	21*	2	i	i	i	i
Nc1ccc2c(c1)C(=O)C(=O)c1ccccc1-2	-1	-4	25*	i	i	i
c1ccc(Nc2c3c(nc4ncnn24)CCC3)cc1	5	2	i	i	i	i
Brc1ccccc1-c1nnc(SCc2nc3ccccc3s2)o1	1	-5	25*	i	i	i
COc1ccc(NC2CCCN(C(=O)CN3CCOC3=O)C2)cc1 (configuration not stated)	4	2	i	i	i	i
SMILES	IDE cell activ	IDE cell inh	TMEM16A inh	CHT block	TMEM16A act	CHT allo act
CCCCn1c(N)c(N(CCOC)C(=O)CN2C(=O)C3CCCCC3C2=O)c(=O)[nH]c1=O (configuration not stated)	1	-3	·	·	i	·
CSc1ccc(NC(=O)Nc2cccn(Cc3ccccc3)c2=O)cc1	0	-1	100*	i	i	i
N#C/C(=C(/O)CCl)c1nc2c(s1)CCc1ccccc1-2	1	0	25*	-10*	i	i
O=C(Nc1nnc(SCc2ccccc2Cl)s1)C1COc2ccccc2O1 (configuration not stated)	1	-4	25*	i	i	i
CC(=O)c1c(C)[nH]c(C(=O)OCC(=O)c2ccc3c(c2)NC(=O)CO3)c1C	5	5	·	·	i	·
CCN(CC)S(=O)(=O)c1cccc(NC(=O)Nc2cccc(C(F)(F)F)c2)c1	3	-5	100*	i	i	i
Cc1ccc(NC(=O)COC(=O)CCc2c(C)nc3nc(N)nn3c2C)cc1C	5	1	·	·	-23*	·
CC(C)OCCCNC(=O)c1cn(C)c2ccc(S(=O)(=O)N(C)C3CCCCC3)cc2c1=O	2	0	i	i	i	i
O=C(COc1ccc(Cl)cc1Cl)N/N=C/C1CC=CCC1 (configuration not stated)	-3	-1	i	i	i	i
O=[N+]([O-])c1ccc(CSc2ccc(S(=O)(=O)N3CCCCC3)cn2)cc1	-1	5	·	·	i	·
O=c1cc(S(=O)(=O)Cc2ccccc2)[nH]c(=O)[nH]1	5	·	·	·	i	·
COc1ccc(-c2ccc3c(c2)C2CC3CCN2C(=O)C(C)(C)C)cc1 (configuration not stated)	-5	·	·	·	·	·
CC(C)[C@H](NC(=O)c1ccccc1F)C(=O)NC1CCCCCCC1	-2	-1	·	·	i	·
O=c1c2ccccc2sc2c(CO)ccc(NCCN3CCCCC3)c12	6	·	·	·	i	·
Cc1ccc(NC(=O)Nc2ccccc2)cc1[N+](=O)[O-]	-2	5	i	i	i	i
CCC(=O)Oc1ccc(C(CC)C(CC)c2ccc(OC(=O)CC)cc2)cc1 (configuration not stated)	6	7	100*	i	i	i
COc1cc(S(=O)(=O)Nc2ccc3c(c2)C(=O)N(C)C3=O)ccc1NC(C)=O	-6	11	·	·	i	·
Cc1cc(NC(=O)c2ccc(C#N)cc2)n(-c2ccccn2)n1	11	2	i	i	-30*	i
CCOC(=O)/C(=C\c1cccnc1)C(=O)c1cc(C(C)=O)c(Nc2ccccc2)s1	-4	7	25*	i	-11*	i
O=[N+]([O-])c1c(Nc2ccccc2O)ccc2nonc12	-1	4	i	i	i	i

Assay outcomes as filed in PubChem BioAssay.
